Reference: PubChem BioAssay
Values without a mark were called inactive. For part of these data: Measured potencies and affinities stand elsewhere. Activity calls are given as the source filed them. Unless noted, how the calls were made is not given here.

Experiments:
[1] = antimalarial activity against Dd2 strain (AID 2302;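 active means growth inhibition above 50% at the single 2 µM test dose, taken to imply half-maximal potency below 2 µM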;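 further: 0% = DMSO untreated growth and 100% = chloroquine plus artemisinin killed control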); conditions: P. falciparum Dd2 in RBCs, LDH growth readout, 72 h; at 2 µM; hits give high values
[2] = human hepatoma cell viability loss – ATP luminescence, cytotoxicity control for P. falciparum antimalarial project, primary screen (AID 2303;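 active means inhibition above 50%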;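 further: 0% = DMSO wells and 100% = digitonin-killed cells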); conditions: HepG2 viability, 24-48 h, at 10 µM, hits give high values
[3] = molecular target: L-lactate dehydrogenase (Plasmodium falciparum (isolate CDC / Honduras)) (UniProt Q27743); test: PfLDH activity inhibition – cell lysate, 3D7 strain, counter-screen for P. falciparum growth inhibition project (AID 2304);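 further: 0% = vehicle and 100% = reference inhibitor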; conditions: P. falciparum 3D7 crude extract, LDH APAD/NBT absorbance; at 2 µM; hits give high values
Chain of L-lactate dehydrogenase (Plasmodium falciparum (isolate CDC / Honduras)) (Q27743 whole entry, looked up): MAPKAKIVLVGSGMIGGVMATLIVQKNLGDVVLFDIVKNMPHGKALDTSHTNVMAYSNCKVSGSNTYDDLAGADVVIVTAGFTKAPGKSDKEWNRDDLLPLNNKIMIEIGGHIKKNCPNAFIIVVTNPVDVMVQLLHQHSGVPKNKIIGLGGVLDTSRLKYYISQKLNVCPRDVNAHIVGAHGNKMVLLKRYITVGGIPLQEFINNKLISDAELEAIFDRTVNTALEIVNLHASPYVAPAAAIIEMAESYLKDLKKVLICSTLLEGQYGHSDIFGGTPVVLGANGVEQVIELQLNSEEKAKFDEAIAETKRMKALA

[4] = inhibition of 3D7 malaria parasite growth – strain 3D7 (AID 2306);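 further: 0% = DMSO wells and 100% = chloroquine plus artemisinin control wells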; conditions: P. falciparum 3D7 erythrocytic growth, LDH absorbance, 72 h; at 2 µM; hits give high values
[5] = molecular target: Calcium-dependent protein kinase 1 (Plasmodium falciparum (isolate 3D7)) (UniProt P62344); test: PfCDPK1 kinase inhibitors, biochemical, TCAMS library (AID 1159585; cut-off not given, nearly all actives have IC50 up to about 0.98 µM;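 further: inhibitors leave more ATP so luminescence rises with inhibition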); conditions: recombinant PfCDPK1, Kinase-Glo ATP depletion luminescence
Chain of Calcium-dependent protein kinase 1 (Plasmodium falciparum (isolate 3D7)) (P62344 whole entry, looked up): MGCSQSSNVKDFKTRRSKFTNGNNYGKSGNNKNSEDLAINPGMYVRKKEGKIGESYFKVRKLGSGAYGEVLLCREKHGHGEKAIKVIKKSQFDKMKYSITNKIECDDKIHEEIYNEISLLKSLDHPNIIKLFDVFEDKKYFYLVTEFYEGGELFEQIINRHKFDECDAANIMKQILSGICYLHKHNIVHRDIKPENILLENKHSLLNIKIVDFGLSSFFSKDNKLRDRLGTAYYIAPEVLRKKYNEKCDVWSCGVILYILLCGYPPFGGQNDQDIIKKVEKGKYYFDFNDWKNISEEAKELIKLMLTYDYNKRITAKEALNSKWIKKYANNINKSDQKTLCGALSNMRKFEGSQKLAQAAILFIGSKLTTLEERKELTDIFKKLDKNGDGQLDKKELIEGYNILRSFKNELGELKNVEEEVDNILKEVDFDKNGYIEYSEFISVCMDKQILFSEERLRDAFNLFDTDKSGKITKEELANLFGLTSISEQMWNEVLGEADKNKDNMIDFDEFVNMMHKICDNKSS

[6] = molecular target: Plasmodium falciparum protein kinase 6 (PK6, PF3D7_1337100) (UniProt Q8IDW1); test: PfPK6 kinase inhibitors, biochemical, TCAMS library (AID 1159586); conditions: recombinant PfPK6, Kinase-Glo ATP depletion luminescence
Chain of Plasmodium falciparum protein kinase 6 (PK6, PF3D7_1337100) (Q8IDW1 1-305): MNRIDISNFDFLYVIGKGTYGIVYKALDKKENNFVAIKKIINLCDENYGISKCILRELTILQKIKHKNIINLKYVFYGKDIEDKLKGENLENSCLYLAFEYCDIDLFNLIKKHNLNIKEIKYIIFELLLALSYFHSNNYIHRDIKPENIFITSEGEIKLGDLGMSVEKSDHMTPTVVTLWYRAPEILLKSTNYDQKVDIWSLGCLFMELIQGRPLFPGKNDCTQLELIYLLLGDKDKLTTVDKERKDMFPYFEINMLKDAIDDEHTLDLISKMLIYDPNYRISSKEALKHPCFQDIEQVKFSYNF

[7] = molecular target: Protein kinase 7 (PK7), Plasmodium falciparum 3D7 (PF3D7_0213400) (UniProt Q7YTF7); test: inhibition of Plasmodium PK7 catalytic activity – biochemical, TCAMS antimalarial set, Kinase-Glo luminescence (AID 1159587); conditions: recombinant PfPK7, Kinase-Glo ATP depletion luminescence
Chain of Protein kinase 7 (PK7), Plasmodium falciparum 3D7 (PF3D7_0213400) (Q7YTF7 1-343): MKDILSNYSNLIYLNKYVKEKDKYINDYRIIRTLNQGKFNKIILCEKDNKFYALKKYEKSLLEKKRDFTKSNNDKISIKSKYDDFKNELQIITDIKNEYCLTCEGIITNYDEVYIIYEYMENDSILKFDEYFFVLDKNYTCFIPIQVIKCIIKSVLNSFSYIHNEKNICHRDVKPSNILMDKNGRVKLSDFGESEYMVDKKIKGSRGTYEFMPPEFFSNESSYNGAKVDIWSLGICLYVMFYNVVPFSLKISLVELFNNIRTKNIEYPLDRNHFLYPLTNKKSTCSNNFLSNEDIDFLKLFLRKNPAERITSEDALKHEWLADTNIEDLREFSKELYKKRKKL

[8] = molecular target: Calcium-dependent protein kinase 4 (Plasmodium falciparum (isolate 3D7)) (UniProt Q8IBS5); test: PfCDPK4 kinase inhibitors, biochemical, TCAMS library (AID 1159588; cut-off not given, nearly all actives have IC50 up to about 0.91 µM); conditions: recombinant PfCDPK4, Kinase-Glo ATP depletion luminescence
Chain of Calcium-dependent protein kinase 4 (Plasmodium falciparum (isolate 3D7)) (Q8IBS5 whole entry, looked up): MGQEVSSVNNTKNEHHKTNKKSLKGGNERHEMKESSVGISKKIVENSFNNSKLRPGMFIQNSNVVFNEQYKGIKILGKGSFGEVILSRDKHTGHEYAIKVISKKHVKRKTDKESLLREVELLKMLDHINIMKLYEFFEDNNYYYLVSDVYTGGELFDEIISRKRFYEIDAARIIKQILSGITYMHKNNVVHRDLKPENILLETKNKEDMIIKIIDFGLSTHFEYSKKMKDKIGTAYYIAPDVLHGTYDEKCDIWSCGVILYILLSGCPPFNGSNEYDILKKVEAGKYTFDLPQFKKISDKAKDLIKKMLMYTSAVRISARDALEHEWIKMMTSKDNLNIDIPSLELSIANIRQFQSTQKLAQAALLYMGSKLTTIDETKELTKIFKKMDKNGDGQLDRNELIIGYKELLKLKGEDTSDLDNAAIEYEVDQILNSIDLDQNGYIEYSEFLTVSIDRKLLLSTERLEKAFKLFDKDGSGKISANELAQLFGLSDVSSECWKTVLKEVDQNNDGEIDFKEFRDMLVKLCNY

SMILES	growth inhibition [1]	inhibition [2]	inhibition [3] [%]	growth inhibition [4]	outcome [5]	outcome [6]	outcome [7]	outcome [8]
CC1N=C(N)N=C(N)N1OCc1cccc2ccccc12 (stereo unspecified)	4%	66% (active)	-2	93% (active)	inactive	inactive	inactive	inactive
CCN(CC)C(=NCCCCCCN=C(/N=C(\N)Nc1ccc(Cl)c(Cl)c1)N(CC)CC)/N=C(\N)Nc1ccc(Cl)c(Cl)c1	90% (active)	1%	-3	94% (active)	inactive	inactive	inactive	inactive
COc1cc(CNC[C@@H](O)[C@H](Cc2ccccc2)NC(=O)c2cc(OC(C)C)cc(N3CCCS3(=O)=O)c2)cc(OC)c1	72% (active)	-1%	0	97% (active)	inactive	inactive	inactive	inactive
Cc1cc(C(=O)N[C@H]2CCN(Cc3ccc(OCCCN(C)C)cc3)C2)ccc1Br	62% (active)	88% (active)	-4	97% (active)	inactive	inactive	inactive	inactive
CC(=O)Nc1ccc(CCNC(C)Cc2ccc(C(=O)Nc3ccc(CC(C)NCCc4cccc(Cl)c4)cc3)cc2)cc1 (stereo unspecified)	84% (active)	50% (active)	-7	100% (active)	inactive	inactive	inactive	inactive
CCc1cc(OC)ccc1C1CCN(CCCCNC(=O)c2ccc(NC(=O)c3ccc(Cl)cc3)cc2)CC1	61% (active)	23%	6	95% (active)	inactive	inactive	inactive	inactive
c1ccc(CNCc2cccc(-c3ccc(-c4nc5ccccc5[nH]4)s3)c2)cc1	63% (active)	8%	3	95% (active)	inactive	inactive	inactive	inactive
O=C(Nc1cc(=O)[nH]c2nc(-c3ccccc3)nn12)C1CCCCC1	89% (active)	-9%	-4	86% (active)	inactive	inactive	inactive	inactive
O=c1cc(NCCCNCc2sc(Br)c(Br)c2Br)[nH]c2ccccc12	38%	0%	5	90% (active)	inactive	inactive	inactive	inactive
Cc1cccc2[nH]c(-c3ccc(-c4ccc(NC(=O)C(C)CN(C)C)cc4)s3)nc12 (stereo unspecified)	98% (active)	23%	0	100% (active)	inactive	inactive	inactive	inactive
O=C(C=Cc1ccc(-c2ccccc2)cc1)N1CCC(CCN2CCC(c3c[nH]c4ccccc34)CC2)CC1	16%	44%	2	87% (active)	inactive	inactive	inactive	inactive
Cc1cc(N[C@@H](CC(C)C)C(=O)NC2CCCC2)nc(NCCc2ccc(F)cc2)n1	47%	15%	-2	100% (active)	inactive	inactive	inactive	inactive
Nc1ccc(-c2nc3ccc(-c4ccc5nc(-c6ccc(N)cc6)[nH]c5c4)cc3[nH]2)cc1	96% (active)	45%	6	101% (active)	inactive	inactive	inactive	inactive
CC1(C)N=C(N)N=C(N)N1c1ccc([N+](=O)[O-])cc1	1%	3%	-3	93% (active)	inactive	inactive	inactive	inactive
O=C(Nc1cccc(-c2cccc(-c3nc4ccc(C(F)(F)F)cc4[nH]3)c2)c1)c1cnc[nH]1	100% (active)	14%	2	101% (active)	inactive	inactive	inactive	inactive
O=C(Nc1ccc(OC2CCN(Cc3ccsc3)C2)c(Cl)c1)c1ccc2ncccc2c1 (stereo unspecified)	10%	84% (active)	-1	88% (active)	inactive	inactive	inactive	inactive
O=C(Nc1ccc(OC2CCN(Cc3ccsc3)C2)c(Cl)c1)c1ccc(F)cc1 (stereo unspecified)	73% (active)	-3%	-8	89% (active)	inactive	inactive	inactive	inactive
FC(F)(F)c1ccc2nc(-c3cccc(-c4cccc(CN5CCN(c6ccncc6)CC5)c4)c3)[nH]c2c1	99% (active)	93% (active)	3	100% (active)	inactive	inactive	inactive	inactive
Cc1cc(CNCCCCCCNCc2ccc(-c3ccccc3)cc2)ccc1O	-2%	90% (active)	-3	98% (active)	inactive	inactive	inactive	inactive
O=S(=O)(NCCN1CCCC1)c1ccc(-c2ccc(CNCc3ccsc3)cc2)s1	40%	31%	7	99% (active)	inactive	inactive	inactive	inactive
COCn1ccc2c3c(N)nc(N)nc3ccc21	1%	63% (active)	6	88% (active)	inactive	inactive	inactive	inactive

SMILES	growth inhibition [1]	inhibition [2]	inhibition [3] [%]	growth inhibition [4]	outcome [5]	outcome [6]	outcome [7]	outcome [8]
Cc1cccc(-c2ccc(NC(=O)C3CCN(Cc4cccc(O)c4)CC3)cc2)c1	64% (active)	21%	0	92% (active)	inactive	inactive	inactive	inactive
COc1nc(Nc2cccc(C)c2)nc(OC)n1	-5%	46%	1	94% (active)	inactive	inactive	inactive	inactive
N#Cc1ccc2c(c1)CCN(CCC1CCC(NC(=O)c3cccc(-c4ccc(F)cc4)c3)CC1)CC2 (stereo unspecified)	10%	32%	-3	92% (active)	inactive	inactive	inactive	inactive
O=c1[nH]c2ccc3[nH]cccc3c2c1C=Nc1ccc(Cn2ccnc2)cc1	85% (active)	33%	1	101% (active)	inactive	inactive	inactive	inactive
OC(Cn1ccnc1)(c1ccc(Cl)cc1Cl)C1CCCCC1 (stereo unspecified)	58% (active)	7%	7	98% (active)	inactive	inactive	inactive	inactive
Cc1cccc2[nH]c(-c3ccc(-c4cccc(CNC5CCN(C)CC5)c4)s3)nc12	73% (active)	21%	2	98% (active)	inactive	inactive	inactive	inactive
O=C(Nc1ccc(C(=O)OCC(c2ccccc2)c2ccccc2)cc1)N[C@@H](Cc1ccc(O)cc1)C(=O)NC1CCN(Cc2ccc(O)cc2)C1 (stereo partly specified)	-4%	-9%	1	96% (active)	inactive	inactive	inactive	inactive
COc1ccc2[nH]c(C(=O)Nc3cccc(-c4ccc(CN(C)C)cc4)c3)cc2c1	34%	23%	3	100% (active)	inactive	inactive	inactive	inactive
O=C(NCCCCCN1CCC(c2c[nH]c3ccccc23)CC1)Nc1ccc(I)c(Cl)c1	5%	88% (active)	3	99% (active)	inactive	inactive	inactive	inactive
OC1(c2ccccc2)CCN(Cc2cccc(-c3c[nH]c4nc(NC5CCCC5)ncc34)c2)C1 (stereo unspecified)	31%	42%	-1	92% (active)	inactive	inactive	inactive	inactive
CC(CN(C)C)C(=O)Nc1cccc(-c2cccc(-c3nc4ccc(F)cc4[nH]3)c2)c1 (stereo unspecified)	94% (active)	29%	5	101% (active)	inactive	inactive	inactive	inactive
CC(C)N1CCN(C(=O)c2ccc(CNCCCN3CCN(c4cccc(Cl)c4Cl)CC3)o2)CC1	36%	41%	1	98% (active)	inactive	inactive	inactive	inactive
O=C(/C=C/c1ccc(Cl)c(Cl)c1)NCCCCCN1CCCC(C(=O)Nc2ccc(Cl)c(Cl)c2)C1 (stereo unspecified)	11%	53% (active)	-1	100% (active)	inactive	inactive	inactive	inactive
CCN1CCN(c2cc(C)c3cc(NC(=O)c4ccc(N(CC)CC)cc4)ccc3n2)CC1	41%	38%	1	95% (active)	inactive	inactive	inactive	inactive
COc1ccc(NC(=O)/C=C/c2ccccc2Cl)cc1OCCN1CCN(c2ccncc2)CC1	52% (active)	7%	-2	101% (active)	inactive	inactive	inactive	inactive
CC1(C)[C@H]2CC[C@@H](CNc3nc(NCCc4cnc[nH]4)nc(Nc4ccc5c(c4)OCO5)n3)[C@@H]1C2	88% (active)	3%	-4	101% (active)	inactive	inactive	inactive	inactive
COCCN(C)c1ccc(C(=O)Nc2ccccc2)cc1NS(=O)(=O)Cc1ccccc1	47%	2%	-5	92% (active)	inactive	inactive	inactive	inactive
O=C(Nc1ccc(Cl)cc1C(=O)Nc1cccc(F)c1)c1ccc([N+](=O)[O-])cc1	54% (active)	10%	0	89% (active)	inactive	inactive	inactive	inactive
CCN1CCC(N(Cc2ccc(-c3ccc(C(F)(F)F)s3)cc2)C(=O)Cn2c(CCc3cccc(F)c3F)nc(=O)c3ccccc32)CC1	95% (active)	47%	7	93% (active)	inactive	inactive	inactive	inactive
CN(C)CCN(C)Cc1ccc(-c2cccc(NC(=O)c3cccc(C#N)c3)c2)cc1	11%	23%	-4	94% (active)	inactive	inactive	inactive	inactive
CCNc1cc(C(=O)N[C@@H](Cc2ccccc2)[C@H](O)CNC2CCSCC2)cc(N2CCCC2=O)c1	98% (active)	0%	-1	99% (active)	inactive	inactive	inactive	inactive
